The target of assay [1] is human Peroxisome Proliferator-activated Receptor alpha (PPARa), PPARA (gene 5465) (UniProt Q07869). The assay is described as follows: ATG_PPARa_TRANS: Attagene TRANS-FACTORIAL HepG2 Assay for human Peroxisome Proliferator-activated Receptor alpha (PPARa) (AID 2283001).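 As to AC50: potency for gain of reporter signal over DMSO so agonist or activator.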 The method, boiled down: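 Exposure: 24 h, transiently transfected HepG2 cells. Endpoint: GAL4-UAS reporter mRNA, RT-PCR with capillary electrophoresis fluorescence. Baseline: DMSO; increases fitted.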

Assay [2] concerns the target human Peroxisome Proliferator-activated Receptor delta (PPARd), PPARD (gene 5467) (UniProt Q03181). Kind of assay: ATG_PPARd_TRANS: Attagene TRANS-FACTORIAL HepG2 Assay for human Peroxisome Proliferator-activated Receptor delta (PPARd) (AID 2283002). The method, boiled down:
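Measured quantity: GAL4-UAS reporter transcript induction in HepG2 after 24 h chemical dosing, with NR-Gal4 chimeras supplied by transient transfection. Detection by RT-PCR and capillary electrophoresis; upward fit against DMSO.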

Read-out in assay [3]: Intercellular Adhesion Molecule 1 (ICAM1), ICAM1 (gene 3383)
Kind of assay: BSK_3C_ICAM1: BioMAP Diversity Plus: 3C Assay for Intercellular Adhesion Molecule 1 (ICAM1) Biomarker Activity (AID 2283003; active = hit-call score of the fitted dose curve at least 0.9, where 1 is the maximum; inactive = score below 0.9). Particulars: primary human endothelial cells (HUVEC); actives raise or lower the signal. The method in brief: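 Using DMSO as baseline, bidirectional curve fitting was applied to ICAM-1 ELISA signals from HUVEC in the 3C system, measured 24 h after compound addition.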

Assay [4] concerns the target human Retinoic Acid Receptor beta (RARb), RARB (gene 5915) (UniProt P10826). The assay is described as follows: ATG_RARb_TRANS: Attagene TRANS-FACTORIAL HepG2 Assay for human Retinoic Acid Receptor beta (AID 2283004). The method, boiled down: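 HepG2 cells transiently transfected with multiplexed GAL4-UAS reporter units expressing chimeric NR–Gal4 fusions; 24 h compound exposure. Reporter mRNA quantified by RT-PCR, 6-FAM labelling, HpaI digestion and capillary electrophoresis; gain-of-signal fitted against DMSO baseline.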

Assay [5] concerns the target Retinoic acid receptor alpha (Homo sapiens) (UniProt P10276). The assay is described as follows: ATG_RARa_TRANS: Attagene TRANS-FACTORIAL HepG2 Assay for human Retinoic Acid Receptor alpha (RARa) (AID 2283005). The method in brief:
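HepG2 cells transiently transfected with multiple reporter units expressing chimeric RARα-GAL4 fusion, with GAL4-UAS-driven reporters. After 24 h compound exposure, reporter mRNA induction quantified by RT-PCR and capillary electrophoresis with fluorescent labeling; gain-of-signal fitted relative to DMSO control.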

Assay [6] in a line: BSK_3C_Proliferation: Cell Proliferation Assessment in the BioMAP Diversity Plus: 3C Assay (AID 2283006; active = hit-call score of the fitted dose curve at least 0.9, where 1 is the maximum; inactive = score below 0.9;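 as to AC50: potency may reflect either rise or fall in cell number versus DMSO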). As to conditions: primary human endothelial cells (HUVEC). The method in brief:
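Measured here: sulforhodamine B (0.1%) staining of TCA-fixed sub-confluent umbilical vein endothelial cultures 48 h post-dosing, absorbance 560 nm. DMSO served as negative control and baseline; both signal gain and loss were modelled.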

Assay [7] has as its target Peroxisome proliferator-activated receptor gamma (Homo sapiens) (UniProt P37231). The assay is described as follows: ATG_PPARg_TRANS: Attagene TRANS-FACTORIAL HepG2 Assay for human Peroxisome Proliferator-activated Receptor-gamma (PPARg) (AID 2283007). The method in brief: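 A TRANS-format multiplexed reporter assay measures activity of an exogenous chimeric NR-Gal4 protein in HepG2 cells. After 24 h of chemical exposure, reporter transcripts are amplified, fluorescently labelled and sized by capillary electrophoresis, with gain of signal scored against DMSO.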

Assay [8] has as its target human Retinoic Acid Receptor gamma (RARg), RARG (gene 5916) (UniProt P13631). The assay is described as follows: ATG_RARg_TRANS: Attagene TRANS-FACTORIAL HepG2 Assay for human Retinoic Acid Receptor gamma (RARg) (AID 2283009). The method in brief:
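Gain-of-signal relative to DMSO is reported from fluorescent capillary electrophoresis of RT-PCR reporter products. These came from HepG2 cells expressing transfected RARg-GAL4 chimeras with UAS reporters, harvested 24 h after dosing.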

The target of assay [9] is human Retinoid X Receptor beta (RXRb), RXRB (gene 6257) (UniProt P28702). The assay is described as follows: ATG_RXRb_TRANS: Attagene TRANS-FACTORIAL HepG2 Assay for human Retinoid X Receptor beta (RXRb) (AID 2283013). The method in brief: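 After a 24 h incubation with test chemical, transfected HepG2 cells carrying NR-Gal4 fusions and GAL4-UAS reporter transcription units yield RNA whose reporter cDNA is FAM-labelled, HpaI-cut and sized by capillary electrophoresis; increases over DMSO are scored.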

For assay [10], the target named is human Thyroid Receptor alpha (THRa1), THRA (gene 7067) (UniProt P10827). Kind of assay: ATG_THRa1_TRANS: Attagene TRANS-FACTORIAL HepG2 Assay for human Thyroid Receptor alpha (THRa1) (AID 2283014). The method in brief: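 HepG2 cells transiently transfected with multiplexed GAL4-UAS reporter units for exogenous chimeric THRa1-Gal4; reporter mRNA measured 24 h after dosing by RT-PCR, 6-FAM labelling, HpaI digestion and capillary electrophoresis. Gain-of-signal fitted versus DMSO baseline.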

Read-out in assay [11]: E-selectin (Homo sapiens) (UniProt P16581)
Kind of assay: BSK_3C_Eselectin: BioMAP Diversity Plus: 3C Assay for Eselectin Biomarker Activity (AID 2283015; active = hit-call score of the fitted dose curve at least 0.9, where 1 is the maximum; inactive = score below 0.9;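 as to outcome: cell surface E-selectin protein quantified by ELISA 24 h after dosing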). As to conditions: primary human endothelial cells (HUVEC); actives raise or lower the signal. The method, boiled down:
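Primary human umbilical vein endothelial cells (3C system) were dosed with chemical and cell-surface E-selectin measured by ELISA 24 h later. Bidirectional curve fitting used DMSO as negative control and baseline.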

Read-out in assay [12]: Interleukin-1 alpha (IL1a), IL1A (gene 3552)
Kind of assay: BSK_BE3C_IL1a: BioMAP Diversity Plus: BE3C Assay for Interleukin-1 alpha (IL1a) Biomarker Activity (AID 2283016; active = hit-call score of the fitted dose curve at least 0.9, where 1 is the maximum; inactive = score below 0.9). As to conditions: primary human bronchial epithelial cells; actives raise or lower the signal. The method, boiled down: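 Measured in human lung primary bronchial epithelial cells: IL-1a by ELISA at 24 h after dosing, with bidirectional fitting against DMSO.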

Read-out in assay [13]: Monocyte Chemoattractant Protein-1 (MCP1), CCL2 (gene 6347)
The assay is described as follows: BSK_3C_MCP1: BioMAP Diversity Plus: 3C Assay for Monocyte Chemoattractant Protein-1 (MCP1) Biomarker Activity (AID 2283017; active = hit-call score of the fitted dose curve at least 0.9, where 1 is the maximum; inactive = score below 0.9). As to conditions: primary human endothelial cells (HUVEC); actives raise or lower the signal. The method in brief:
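Primary human umbilical vein endothelial cells (3C system) were exposed to test chemical for 24 h, after which MCP-1 was quantified by ELISA. Activity was fitted bidirectionally against DMSO as negative control and baseline.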

Read-out in assay [14]: Monocyte Chemoattractant Protein-1 (MCP1), CCL2 (gene 6347)
Kind of assay: BSK_4H_MCP1: BioMAP Diversity Plus: 4H Assay for Monocyte Chemoattractant Protein-1 (MCP1) Biomarker Activity (AID 2283018; active = hit-call score of the fitted dose curve at least 0.9, where 1 is the maximum; inactive = score below 0.9). As to conditions: primary human endothelial cells (HUVEC); actives raise or lower the signal. The method, boiled down: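 Primary human umbilical vein endothelium is exposed to chemical for 24 h before MCP-1 is assayed by ELISA. Concentration-response fitted bidirectionally relative to DMSO.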

Read-out in assay [15]: Human Leukocyte Antigen - DR isotype (HLADR), HLA-DRA (gene 3122)
Kind of assay: BSK_3C_HLADR: BioMAP Diversity Plus: 3C Assay for Human Leukocyte Antigen - DR isotype (HLADR) Biomarker Activity (AID 2283019; active = hit-call score of the fitted dose curve at least 0.9, where 1 is the maximum; inactive = score below 0.9;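 as to outcome: ELISA of cell-surface HLA-DR on HUVEC 24 h after dosing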). As to conditions: primary human endothelial cells (HUVEC); actives raise or lower the signal. The method in brief:
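Primary human umbilical vein endothelial cells (3C system) were dosed with compound and cell-surface HLA-DR was quantified by ELISA at 24 h. Activity was fitted bidirectionally against DMSO as negative control and baseline.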

Read-out in assay [16]: Interleukin-8 (IL8), CXCL8 (gene 3576)
Kind of assay: BSK_3C_IL8: BioMAP Diversity Plus: 3C Assay for Interleukin-8 (IL8) Biomarker Activity (AID 2283020; active = hit-call score of the fitted dose curve at least 0.9, where 1 is the maximum; inactive = score below 0.9). Particulars: primary human endothelial cells (HUVEC); actives raise or lower the signal. The method, boiled down:
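Using DMSO-treated wells as the baseline, bidirectional curve fitting was applied to ELISA-measured IL-8 from human umbilical vein endothelial cultures sampled 24 h after compound addition.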

Read-out in assay [17]: Monokine induced gamma interferon (MIG), CXCL9 (gene 4283)
Kind of assay: BSK_3C_MIG: BioMAP Diversity Plus: 3C Assay for Monokine induced gamma interferon (MIG) Biomarker Activity (AID 2283021; active = hit-call score of the fitted dose curve at least 0.9, where 1 is the maximum; inactive = score below 0.9). Particulars: primary human endothelial cells (HUVEC); actives raise or lower the signal. The method, boiled down:
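ELISA-measured MIG in dosed HUVEC 3C cultures at 24 h, analysed by bidirectional fitting with DMSO defining baseline activity.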

Assay [18] addresses Retinoic acid receptor RXR-alpha (Homo sapiens) (UniProt P19793). Kind of assay: ATG_RXRa_TRANS: Attagene TRANS-FACTORIAL HepG2 Assay for human Retinoid X Receptor alpha (RXRa) (AID 2283012). The method, boiled down:
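Chimeric NR-GAL4 trans-activation in HepG2, 24 h treatment; reporter transcripts quantified by fluorescence on capillary electrophoresis, analysed for upward change from DMSO.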

Assay [19] has as its target Nuclear receptor subfamily 1 group I member 2 (Homo sapiens) (UniProt O75469). The assay is described as follows: ATG_PXR_TRANS: Attagene TRANS-FACTORIAL HepG2 Assay for human Pregnane X Receptor (PXR) (AID 2283008). The method in brief:
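Transient HepG2 transfectants carrying multiplexed reporter transcription units; PXR activity read through a Gal4 chimera. 24 h exposure. RT-PCR/CE fluorescence; upward curve fit referenced to DMSO.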

For assay [20], the target named is human RAR-related Orphan Receptor gamma (RORg), RORC (gene 6097) (UniProt P51449). Kind of assay: ATG_RORg_TRANS: Attagene TRANS-FACTORIAL HepG2 Assay for human RAR-related Orphan Receptor gamma (RORg) (AID 2283011). The method, boiled down:
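Readout: reporter transcript induction (RT-PCR, fluorescent primer extension, capillary electrophoresis) after 24 h compound exposure of transiently transfected HepG2 cells carrying a RORg-Gal4 chimera and GAL4-UAS reporters; DMSO served as baseline, with increasing signal fitted.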

Each structure is given as a SMILES string. Results filed as inconclusive are left out. Active and inactive are the calls of the source. The calls were made as follows, unless noted: active = hit-call score of the fitted dose curve at least 0.9, where 1 is the maximum; inconclusive = response in the unintended direction; inactive = score below 0.9.

Sequence of human Peroxisome Proliferator-activated Receptor delta (PPARd), PPARD (gene 5467) (Q03181 whole entry, looked up, the tested form may be a part): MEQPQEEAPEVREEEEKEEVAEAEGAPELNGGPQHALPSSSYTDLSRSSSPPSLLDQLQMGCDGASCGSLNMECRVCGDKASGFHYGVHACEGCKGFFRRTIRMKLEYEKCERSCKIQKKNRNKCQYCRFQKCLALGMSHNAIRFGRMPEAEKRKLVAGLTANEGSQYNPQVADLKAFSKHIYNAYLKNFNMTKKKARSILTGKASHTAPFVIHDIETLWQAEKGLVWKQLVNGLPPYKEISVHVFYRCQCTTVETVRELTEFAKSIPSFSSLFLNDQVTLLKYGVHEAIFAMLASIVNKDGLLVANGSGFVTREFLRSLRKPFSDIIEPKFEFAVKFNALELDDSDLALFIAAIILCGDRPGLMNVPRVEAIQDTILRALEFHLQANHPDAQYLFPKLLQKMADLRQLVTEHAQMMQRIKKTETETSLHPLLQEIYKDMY
Sequence of Nuclear receptor subfamily 1 group I member 2 (Homo sapiens) (O75469 whole entry, looked up, the tested form may be a part): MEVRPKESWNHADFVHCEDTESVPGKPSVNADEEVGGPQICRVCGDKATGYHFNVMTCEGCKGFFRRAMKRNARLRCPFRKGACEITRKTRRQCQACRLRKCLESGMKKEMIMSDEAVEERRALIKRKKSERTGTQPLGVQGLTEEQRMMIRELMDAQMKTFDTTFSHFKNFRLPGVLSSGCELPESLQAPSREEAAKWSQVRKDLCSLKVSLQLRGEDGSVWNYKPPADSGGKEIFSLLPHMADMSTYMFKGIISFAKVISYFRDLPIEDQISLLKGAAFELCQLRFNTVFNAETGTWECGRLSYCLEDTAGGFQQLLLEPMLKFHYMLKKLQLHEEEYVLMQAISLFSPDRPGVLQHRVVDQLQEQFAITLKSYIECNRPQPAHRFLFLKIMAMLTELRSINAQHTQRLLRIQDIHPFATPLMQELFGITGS
Sequence of Peroxisome proliferator-activated receptor gamma (Homo sapiens) (P37231 whole entry, looked up, the tested form may be a part): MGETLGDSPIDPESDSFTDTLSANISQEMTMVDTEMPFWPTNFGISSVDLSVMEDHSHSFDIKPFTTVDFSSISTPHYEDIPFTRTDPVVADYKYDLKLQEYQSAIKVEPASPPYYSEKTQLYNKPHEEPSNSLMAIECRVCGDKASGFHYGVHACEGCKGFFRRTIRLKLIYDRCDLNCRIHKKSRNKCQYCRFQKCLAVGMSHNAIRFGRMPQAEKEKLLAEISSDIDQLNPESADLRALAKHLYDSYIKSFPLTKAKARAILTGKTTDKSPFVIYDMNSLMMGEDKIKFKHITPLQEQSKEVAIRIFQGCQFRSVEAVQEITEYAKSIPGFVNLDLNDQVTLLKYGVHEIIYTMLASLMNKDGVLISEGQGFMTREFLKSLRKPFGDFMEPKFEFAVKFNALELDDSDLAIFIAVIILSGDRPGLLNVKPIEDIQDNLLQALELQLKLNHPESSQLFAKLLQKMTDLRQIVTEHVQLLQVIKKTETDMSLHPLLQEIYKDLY
Sequence of human RAR-related Orphan Receptor gamma (RORg), RORC (gene 6097) (P51449 whole entry, looked up, the tested form may be a part): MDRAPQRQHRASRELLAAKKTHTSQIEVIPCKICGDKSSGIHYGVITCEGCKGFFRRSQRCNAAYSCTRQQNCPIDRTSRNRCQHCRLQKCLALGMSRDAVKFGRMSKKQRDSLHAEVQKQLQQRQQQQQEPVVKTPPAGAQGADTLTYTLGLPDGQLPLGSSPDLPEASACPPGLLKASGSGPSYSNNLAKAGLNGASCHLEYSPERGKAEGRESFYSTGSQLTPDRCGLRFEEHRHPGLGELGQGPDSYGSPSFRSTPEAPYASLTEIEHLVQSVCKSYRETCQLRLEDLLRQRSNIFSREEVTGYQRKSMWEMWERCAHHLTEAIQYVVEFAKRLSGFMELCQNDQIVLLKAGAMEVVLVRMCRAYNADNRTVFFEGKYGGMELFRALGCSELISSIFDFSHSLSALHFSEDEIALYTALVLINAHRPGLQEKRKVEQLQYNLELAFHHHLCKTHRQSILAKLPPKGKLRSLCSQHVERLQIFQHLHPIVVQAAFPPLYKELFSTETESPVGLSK
Sequence of E-selectin (Homo sapiens) (P16581 whole entry, looked up): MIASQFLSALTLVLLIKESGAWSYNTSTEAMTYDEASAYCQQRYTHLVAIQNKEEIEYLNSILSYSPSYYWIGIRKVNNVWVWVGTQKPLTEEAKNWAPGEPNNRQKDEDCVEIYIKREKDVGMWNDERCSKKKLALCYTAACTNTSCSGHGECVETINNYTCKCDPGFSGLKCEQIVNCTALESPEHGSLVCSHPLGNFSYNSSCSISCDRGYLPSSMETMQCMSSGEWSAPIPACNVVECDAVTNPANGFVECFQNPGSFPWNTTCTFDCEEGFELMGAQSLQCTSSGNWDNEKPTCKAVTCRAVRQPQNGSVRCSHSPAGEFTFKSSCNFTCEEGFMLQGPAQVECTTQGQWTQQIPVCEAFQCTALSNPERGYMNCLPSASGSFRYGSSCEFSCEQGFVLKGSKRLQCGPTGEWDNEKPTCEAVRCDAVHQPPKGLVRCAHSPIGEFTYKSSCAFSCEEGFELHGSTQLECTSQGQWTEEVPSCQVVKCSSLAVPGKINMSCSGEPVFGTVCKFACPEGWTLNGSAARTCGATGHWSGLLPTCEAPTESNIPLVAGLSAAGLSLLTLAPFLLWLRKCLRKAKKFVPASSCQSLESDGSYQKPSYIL
Sequence of Retinoic acid receptor RXR-alpha (Homo sapiens) (P19793 whole entry, looked up, the tested form may be a part): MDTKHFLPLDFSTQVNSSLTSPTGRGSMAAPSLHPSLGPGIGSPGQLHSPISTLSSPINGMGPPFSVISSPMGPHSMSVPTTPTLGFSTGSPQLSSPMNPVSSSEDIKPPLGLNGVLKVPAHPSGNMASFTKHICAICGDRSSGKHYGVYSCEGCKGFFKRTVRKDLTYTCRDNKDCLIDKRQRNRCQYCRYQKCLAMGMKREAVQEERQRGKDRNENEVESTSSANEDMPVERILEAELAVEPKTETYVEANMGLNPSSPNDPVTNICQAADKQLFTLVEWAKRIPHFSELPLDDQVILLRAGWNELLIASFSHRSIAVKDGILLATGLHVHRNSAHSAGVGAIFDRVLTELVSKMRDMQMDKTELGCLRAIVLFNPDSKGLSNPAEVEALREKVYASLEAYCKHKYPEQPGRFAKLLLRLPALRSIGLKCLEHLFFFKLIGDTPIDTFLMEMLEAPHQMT
Sequence of human Thyroid Receptor alpha (THRa1), THRA (gene 7067) (P10827 whole entry, looked up, the tested form may be a part): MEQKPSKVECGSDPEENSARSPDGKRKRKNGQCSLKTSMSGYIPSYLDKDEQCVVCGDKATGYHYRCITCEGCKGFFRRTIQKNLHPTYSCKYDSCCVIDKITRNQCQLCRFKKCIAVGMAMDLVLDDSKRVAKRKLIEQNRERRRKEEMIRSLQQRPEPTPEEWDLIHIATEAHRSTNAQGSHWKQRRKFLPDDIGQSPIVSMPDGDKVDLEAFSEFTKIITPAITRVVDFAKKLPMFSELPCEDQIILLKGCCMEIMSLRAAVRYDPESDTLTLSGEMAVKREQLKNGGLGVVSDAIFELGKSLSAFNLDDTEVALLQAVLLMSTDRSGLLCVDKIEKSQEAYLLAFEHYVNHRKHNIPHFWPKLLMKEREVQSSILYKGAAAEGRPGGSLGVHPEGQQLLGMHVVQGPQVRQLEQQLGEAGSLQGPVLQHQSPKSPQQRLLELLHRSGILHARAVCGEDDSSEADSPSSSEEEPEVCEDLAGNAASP
Sequence of human Retinoid X Receptor beta (RXRb), RXRB (gene 6257) (P28702 whole entry, looked up, the tested form may be a part): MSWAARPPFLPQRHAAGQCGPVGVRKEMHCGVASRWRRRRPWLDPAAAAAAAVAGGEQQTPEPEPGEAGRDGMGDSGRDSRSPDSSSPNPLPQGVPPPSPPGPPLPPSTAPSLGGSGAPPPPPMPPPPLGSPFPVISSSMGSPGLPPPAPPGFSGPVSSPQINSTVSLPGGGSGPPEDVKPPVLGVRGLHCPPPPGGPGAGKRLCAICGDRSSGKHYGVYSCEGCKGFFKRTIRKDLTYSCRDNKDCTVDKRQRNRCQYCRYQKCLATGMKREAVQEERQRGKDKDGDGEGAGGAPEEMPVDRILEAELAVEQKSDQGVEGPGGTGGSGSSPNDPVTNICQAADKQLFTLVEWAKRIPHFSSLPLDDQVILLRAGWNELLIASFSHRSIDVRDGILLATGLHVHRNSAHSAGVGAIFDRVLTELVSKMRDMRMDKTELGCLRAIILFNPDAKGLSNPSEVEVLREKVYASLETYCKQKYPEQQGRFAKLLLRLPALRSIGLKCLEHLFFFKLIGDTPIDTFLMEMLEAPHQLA
Sequence of human Peroxisome Proliferator-activated Receptor alpha (PPARa), PPARA (gene 5465) (Q07869 whole entry, looked up, the tested form may be a part): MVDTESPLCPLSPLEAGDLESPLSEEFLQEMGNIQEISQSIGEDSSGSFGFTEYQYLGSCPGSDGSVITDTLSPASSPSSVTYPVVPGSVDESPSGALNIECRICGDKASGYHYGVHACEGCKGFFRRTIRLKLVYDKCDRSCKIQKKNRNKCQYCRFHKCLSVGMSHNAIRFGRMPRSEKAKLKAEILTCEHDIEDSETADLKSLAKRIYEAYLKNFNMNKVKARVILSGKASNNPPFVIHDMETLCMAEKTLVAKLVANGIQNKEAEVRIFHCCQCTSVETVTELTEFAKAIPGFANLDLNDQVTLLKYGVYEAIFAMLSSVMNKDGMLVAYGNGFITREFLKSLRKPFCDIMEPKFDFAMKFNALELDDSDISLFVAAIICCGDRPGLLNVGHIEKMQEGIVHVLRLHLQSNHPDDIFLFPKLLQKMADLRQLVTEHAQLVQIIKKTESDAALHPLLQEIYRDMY
Sequence of human Retinoic Acid Receptor gamma (RARg), RARG (gene 5916) (P13631 whole entry, looked up, the tested form may be a part): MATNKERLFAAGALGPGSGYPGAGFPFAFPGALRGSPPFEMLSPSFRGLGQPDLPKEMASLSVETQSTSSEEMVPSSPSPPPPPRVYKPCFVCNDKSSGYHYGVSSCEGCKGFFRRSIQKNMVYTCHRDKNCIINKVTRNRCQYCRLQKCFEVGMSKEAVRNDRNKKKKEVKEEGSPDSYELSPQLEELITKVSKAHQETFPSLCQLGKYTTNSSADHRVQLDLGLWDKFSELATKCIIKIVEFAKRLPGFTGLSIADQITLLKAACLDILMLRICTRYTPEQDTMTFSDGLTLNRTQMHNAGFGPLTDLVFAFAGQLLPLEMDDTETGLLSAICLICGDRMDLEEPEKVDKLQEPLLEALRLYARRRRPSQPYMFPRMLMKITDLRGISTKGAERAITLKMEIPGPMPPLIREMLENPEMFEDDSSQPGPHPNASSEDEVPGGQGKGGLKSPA

Regarding `CCCOC(=O)c1ccc(O)cc1`, the call in assay [1], in assay [2], in assay [3], in assay [4], in assay [5] and in [6] was inactive. The result in [8], in assay [9], in assay [10], in assay [11], in assay [12] and in assay [13] was inactive. Further, the result in assay [14], in assay [15], in assay [16] and in [17] was inactive. For the same compound, the half-maximal activity concentration (AC50) (as a rule, the concentration giving half of the maximal activity seen) in assay [7] was 45.6 µM (active).

As for `CCN(CC)CCNc1ccc(CNC=O)c2sc3ccc(OC)cc3c(=O)c12`, the AC50 in assay [1] is 0.878 µM (active); in assay [3], 30.8 µM (active); in [6], 13.8 µM (active); in assay [7], 0.718 µM (active); in assay [18], 1.85 µM (active); in assay [9] it was 0.45 µM (active). Moreover, the AC50 in assay [11] was 27.3 µM (active); in assay [12] it was 29.3 µM (active); in assay [13] it was 19.4 µM (active); in [14] it was 20 µM (active); in assay [15], 13.4 µM (active); in assay [16], 16.4 µM (active). Besides, the call in [2], in assay [8] and in assay [10] was inactive.

Turning to `C[C@@H]1C[C@H]2[C@@H]3CCC4=CC(=O)C=C[C@]4(C)[C@@]3(F)[C@@H](O)C[C@]2(C)[C@@]1(O)C(=O)COP(=O)(O)O`, the result in [1], in [2], in assay [3], in assay [6], in [7] and in [19] was inactive. Also, the outcome in assay [20], in assay [18], in assay [9], in [10], in assay [11] and in [12] was inactive. Further, the result in [13], in [14], in assay [15], in assay [16] and in assay [17] was inactive.

Source of the values: PubChem BioAssay (EPA / NIEHS).
